FAS-TE inh: blocks the thioesterase domain of human fatty acid synthase. P49327. recombinant FAS-TE, OMFH fluorogenic substrate, fluorescence endpoint. inhibition, % at 15 µM. 360,000 tested, 0.67% active;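 active = compounds whose normalised, plate-corrected inhibition of enzyme fluorescence in the single-dose primary screen is 50% or more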;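 also: 0% = DMSO with enzyme and 100% = substrate without enzyme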
Calb FLC: affects C. albicans growth with fluconazole; C. albicans CaCi-2 (fluconazole-resistant clinical isolate) + fluconazole, Alamar Blue growth, 48 h; growth inhibition, % (no concentration beside the values); 300,000 tested, 0.57% active;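 active = growth inhibition above about 58% in most replicates, limit read from the data, passing the limit was not always enough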;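 also: all wells also contain fluconazole at 8 µg/ml as a sub-toxic cotreatment; 0% = median of DMSO wells and 100% = median of geldanamycin control wells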
NadD block: inhibitors of Staphylococcus aureus NadD | inhibition, % at 20 µM | 360,000 tested, 0.78% active | purified NadD enzyme, colorimetric absorbance read-out; in the data active = inhibition above about 26%
SUMO Mot1 rescue: inhibitors of SUMOylation pathway: yeast Mot1-301 growth rescue; S. cerevisiae Mot1-301 growth rescue, ATP luminescence, 38.5C; percent above DMSO median, 100 means doubled; growth rescue, % at 18.8 µM; 320,000 tested, 1% active; AID 2716;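 active = every valid replicate shows activation above 250% relative to neutral control wells; inactive = the rest, any valid replicate at or below 250%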;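 also: OY570 slx delta 5 strain wells were the positive control but not used for scaling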
ATG4B inh: blocks human ATG4B protease cleavage of LC3 substrate; Q9Y4P1; ATG4B cleavage of LC3-PLA2, NBD-HPC fluorescence, 1 h; inhibition, % at 8.33 µM; 340,000 tested, 0.51% active; in the data active = inhibition above about 40%
Target sequence (Q9Y4P1 whole entry, looked up): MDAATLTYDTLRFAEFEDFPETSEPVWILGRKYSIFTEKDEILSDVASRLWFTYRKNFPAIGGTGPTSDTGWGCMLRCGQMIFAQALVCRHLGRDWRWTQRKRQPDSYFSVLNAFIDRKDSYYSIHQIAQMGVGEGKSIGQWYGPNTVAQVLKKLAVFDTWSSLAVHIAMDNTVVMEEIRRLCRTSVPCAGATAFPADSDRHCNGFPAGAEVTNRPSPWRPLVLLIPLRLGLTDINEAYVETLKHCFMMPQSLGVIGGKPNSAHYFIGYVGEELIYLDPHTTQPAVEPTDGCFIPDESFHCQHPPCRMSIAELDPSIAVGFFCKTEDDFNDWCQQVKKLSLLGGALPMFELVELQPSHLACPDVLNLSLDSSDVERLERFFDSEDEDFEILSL
Mot1 SUMO dose: inhibits SUMO pathway, affecting Mot1-301 yeast growth. shares compounds with SUMO Mot1 rescue. S. cerevisiae Mot1-301 galactose growth, ATP luminescence, 24 h; -100 = growth of slx-deleted rescue strain. growth activity, percent, % at 42 µM. 2,300 tested, under 10 active;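 active = Signal drops as the depositor expects, and the fitted half-maximal dose is no more than ten times the top valid tested dose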;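 also: more negative values mean stronger growth rescue toward the control strain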
* = called active by the depositor; ? = inconclusive; nt = no result given; + = active, no number; [ ] = dose if it differs, or a comment. Rows were chosen to be rich in hits. Some 3.1% of all compounds tested hit in one or more screens of this group.

SMILES | FAS-TE inh | Calb FLC | NadD block | SUMO Mot1 rescue | ATG4B inh | Mot1 SUMO dose
O=C(O)CCN1C(=O)/C(=C/c2ccc(-c3nc4ccccc4s3)o2)SC1=S | 11.4 | ? | 29.6 | 3.2 | 6.7 | nt
CC(C)CC(NC(N)=O)C(=O)NCCc1ccc(Cl)cc1 (configuration not stated) | -1.0 | 6.5 | -4.8 | 312.7 | 7.7 | nt
N#Cc1cccc(NC(=O)CNc2cc(S(=O)(=O)N3CCOCC3)ccc2N2CCCC2)c1 | 10.0 | nt | 5.9 | nt | 0.5 | nt
O=C(CCCNC(=O)/C(=C/c1ccccc1F)NC(=O)c1ccccc1)OCc1ccccc1 | 0.9 | 22.0 | -1.4 | 495.9* | -14.4 | 0.7
CC1=C(C(=O)Nc2cccc(C(=O)NCc3ccc(F)cc3)c2)SCCO1 | -0.1 | 0.1 | -2.5 | 8.1 | 8.2 | nt
COc1cc2c(cc1N/C=C(\C#N)c1nc(-c3ccccc3)cs1)oc1ccccc12 | 7.2 | 2.7 | 16.1 | -14.7 | -10.3 | nt
CC1(C(=O)NCc2ccccc2)CCC(=O)N1CC(F)(F)F (configuration not stated) | -13.7 | nt | -8.6 | nt | nt | nt
O=S1(=O)NC(c2ccccc2)CC(CC2CCCCC2)O1 (configuration not stated) | 27.2 | -2.9 | -8.3 | 943.3* | 13.2 | 0.4
COc1ccc(OC)c(C(c2nnnn2C2CCCC2)N2CCN(c3ccccc3)CC2)c1 (configuration not stated) | 6.5 | 0.0 | 7.8 | -1.5 | -1.1 | nt
O=C(Nc1ccccc1N1CCOCC1)c1ccc(Cl)c(S(=O)(=O)NCc2ccco2)c1 | -0.4 | 2.9 | -8.1 | -0.4 | -11.1 | nt
O=C1c2cccc3c(N4CCCCC4)ccc(c23)C(=O)N1CCO | -59.4 | 19.0 | -2.7 | 423.8* | -13.2 | 0.7
CCOC(=O)C1C(C(=O)Nc2cccc(C(F)(F)F)c2)C1C(=O)NC(C)C (configuration not stated) | -1.6 | -3.1 | -3.9 | 0.8 | -7.0 | nt
COc1ccccc1N1CCN(CCN2C(=O)C3CCCCN3C2=O)CC1 (configuration not stated) | -2.5 | -5.6 | 2.1 | 454.4* | -4.1 | -0.1
CC(C)(CNC(=O)c1cccs1)CNC(=O)c1cccs1 | 23.5 | -11.7 | 0.3 | 666.7* | -0.1 | 0.5
NN1C(=O)NC(c2ccccc2)(c2ccccc2)C1=O | -10.9 | -9.5 | -2.8 | 543.4* | 5.8 | -0.4
N#Cc1ccc(Oc2ccc(S(=O)(=O)N3CCCCC3)cn2)cc1 | 8.7 | 2.7 | -2.1 | 764.0* | 3.8 | 0.5
O=C(O)C1C(c2ccccc2)C(C(=O)Oc2ccccc2)C1c1ccccc1 (configuration not stated) | -8.4 | 40.3 | -1.6 | -7.2 | -3.8 | nt
Cc1ccc(NC(=O)COC(=O)c2csc3c2CCC(C)C3)cc1S(=O)(=O)N1CCCCC1 (configuration not stated) | 24.0 | 2.2 | 3.6 | + | -7.6 | -0.1
CN(C(=O)COC(=O)c1cc([N+](=O)[O-])ccc1N1CCCC1)C1CCS(=O)(=O)C1 (configuration not stated) | 3.0 | 2.1 | -5.2 | -21.8 | -19.9 | nt
O=C(Cc1ccc(Cl)cc1Cl)OCC(=O)c1ccc[nH]1 | 1.3 | 10.9 | -0.4 | 580.6* | -4.7 | 0.9
NC(=O)CSc1nc2scc(-c3ccco3)c2c(=O)n1-c1ccccc1 | 0.2 | 6.6 | 10.2 | 195.3 | 20.4 | nt
Cc1ccc2c(c1)[C@@H]1[C@H](CO2)[C@H](c2ccccc2)[C@]2(C)C(=O)N[C@H](C)C(=O)N12 | -5.7 | nt | 2.1 | -14.7 | 1.8 | nt
CC(=O)Nc1ccc(C=NNc2ccc(S(=O)(=O)Nc3ccccc3C(=O)O)cc2[N+](=O)[O-])cc1 | -3.2 | nt | 11.2 | 11.5 | 10.8 | nt
O=C(COc1ccc(Cl)cc1)Nc1nc(-c2ccncc2)cs1 | 1.7 | 9.0 | 4.3 | -11.6 | -8.4 | nt
O=C1c2ccccc2C(=O)N1CCSc1ccccc1 | 10.0 | 6.4 | -7.0 | + | 31.1 | 0.3
SMILES | FAS-TE inh | Calb FLC | NadD block | SUMO Mot1 rescue | ATG4B inh | Mot1 SUMO dose
CCCCn1c2nc3ccccc3nc2c2c(=O)n(CCC)cnc21 | 1.9 | -17.7 | -0.6 | 730.8* | 9.5 | 0.1
CCC(c1nnnn1C1CCCC1)N1CCN(c2cccc(OC)c2)CC1 (configuration not stated) | -0.3 | -0.4 | 1.2 | 747.4* | -12.7 | -0.1[21 µM]
COc1cc(/C=N/NC(=O)C2CC(=O)N(c3ccc(C)cc3)C2)cc(OC)c1OC (configuration not stated) | -5.4 | 6.6 | -3.8 | 5.4 | -0.8 | nt
Cc1cc2oc(=O)cc(CN3CCN(c4ccccc4)CC3)c2cc1Cl | 0.4 | nt | 5.2 | nt | nt | nt
COc1ccc(-c2nnc(-c3cc4c(ccc5ccccc54)oc3=O)o2)cc1 | 1.5 | 6.9 | 2.3 | 574.1* | -13.8 | 0.4
COC(=O)[C@@]12CCCCN1[C@H](c1ccc(-c3cccc(Cl)c3)c(OC)c1)[C@H]1C(=O)N(C)C(=O)[C@H]12 | 28.0 | 12.4 | 0.7 | 766.0* | -14.4 | -0.3
CC(C)C1COS(=O)(=O)NC1CC(=O)SC(C)(C)C (configuration not stated) | 3.9 | -6.8 | 2.4 | 387.8 | -1.6 | nt

Screening data deposited in PubChem BioAssay by several laboratories.
